For 68 sequences, z-score results are on record in PubChem BioAssay AID1508600 (Functional Genomics Laboratory (NCATS/FGL), 2020).

The whole screen tested about 53,000 sequences, of which about 3,700 (7%) were called active. Only a selection was taken, and actives are over-represented in it overall. Values without a mark were called inactive.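 How the source made its calls: active means gene knockdowns whose robust z-score for IL-1 alpha signal is at least 2 or at most -2, so actives lie on both sides; inactive means the rest.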

This assay in a line: Components of the Cytosolic LPS Sensing Pathway: Gene Identification via Genome-wide siRNA Screen.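 Further: robust z of the log signal after scaling to non-targeting control siRNA wells of the plate.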 The note with it: RAW264.7 macrophages, IL-1a HTRF, actives lie on both sides, screened at 100 nM (by protocol), cells primed 5 h with Pam3CSK4 first. In outline:
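Read-out: IL-1a HTRF on supernatant, divided by plate negative-control median ×100, log-transformed and converted to robust z-score. Cells were RAW264.7 given 100 nM siRNA, Pam3CSK4-primed 5 hours, then LipidA-transfected 24 hour.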
Consider GGACAGUGCCACUUAAACCTT against Tbxa2r, for which the z-score was -1.

In the case of GCAUCAUUAAGUGCUACCGTT against Pcdhac2, the z-score was -0.263.

Turning to GGUGAUGCCUUAUUUUGAATT against Ap5s1, the z-score was -1.1.

Take CCCAGCAACUACUGGAAACTT against Tas2r139: the z-score was -0.293.

For CCAGAAAAAAGAUUGUACATT against Hesx1, the z-score is -0.43.

As for GGCGAAAAGACCAGUUAUGTT against Man2c1, the z-score was 2.31 (active).

For GCCUGGAGAAGUGAACUCUTT against Tll1, the z-score was -1.65.

With CUACCUACUCCAUGUGGUGTT against Gpihbp1, the z-score is -0.55.

Take CCACCAAGGAGACAUAGAUTT against Nans: the z-score was 2.85 (active).

For the sequence GGUUCUUUUAUGGAUGACATT against Prkaa2, the z-score is -0.964.

As for GGCCAAGGUCAAUAACUCCTT against Rfc1, the z-score was -0.755.

For GGAUUCAGGCUGGAAAAUATT against Clrn1, the z-score is -1.04.

Consider CGGUACAAAUGAUUUCUGATT against Pcolce2, for which the z-score was 2.04 (active).

Consider GCUCAGCUAGCAGAAAUUCTT against Nlrp2, for which the z-score is -1.76.

As for GGCCACCGUUCAAAAAAUUTT against Dctn5, the z-score was -0.226.

For CCAAGUCUACCUCUAUUUUTT against Pbsn, the z-score is 1.77.

CGAGUAUUUUGAAAUCCUGTT against Cdcp3: the z-score is 0.406.

Consider GGAAGAGGAACAGUUAGCCTT against Zfp553, for which the z-score is -0.24.

GCAUUACUUUAAGCCAUAUTT against Rbl1: the z-score was 3.57 (active).

Regarding GGGUUGAAGUUUGUCGAAATT against Nlgn1, the z-score is 0.496.

On to UAUUAAACUCUUGAGACCGTT against Oxa1l, for which the z-score was -0.571.

Turning to GCAAGACCCUUCGAGUGAATT against Nkd2, the z-score is -1.2.

Take GGAAAACCCAGGUCAGAAUTT against Serpina9: the z-score is -1.07.

Take CGGGCUACCAUUAUGGUGATT against Atp6ap2: the z-score is 0.382.

Turning to CGUGGUUCCUCUUUGGUGUTT against Kcnj10, the z-score is -0.217.

GCAGACUCCCAUGUGGAUUTT against 1700067K01Rik: the z-score is 1.96.

Turning to GGUAUCUUUAGGUUUCUGGTT against Vmn2r37, the z-score is 0.499.

For the sequence CCCUCAACCUCCAACCACATT against Ceacam1, the z-score was -2.15 (active).

Take GACUGCUUCCUUCUGACUGTT against Olfr399: the z-score was -0.575.

As for GGGCUUACUGCUUAAUAGATT against Fundc2, the z-score is 0.481.

As to GCCCUGUACCUUUUAGCUUTT against Olfr704, the z-score was -0.306.

For the sequence “GCUGGAUUAUUUGAGAGUCTT against Trim62”, the z-score was 2.17 (active).

Take GCGAGCCAAGUUUGAACUUTT against Elovl6: the z-score is 1.42.

On to GGUGGUGCCAAGAUGUUGUTT against Aste1, for which the z-score was 2.26 (active).

Consider GGUUCUAUGCUGAAGGUCATT against Lhfpl2, for which the z-score is 0.358.

As for GGUGAACUGUAAUGGCUUCTT against Smyd2, the z-score is -0.209.

In the case of GGUCUUCAGAAUCCUCAAUTT against Ap1g2, the z-score is -0.4.

Take GGCUUUCAGAGUUAACAAATT against Ptpn4: the z-score is -0.727.

On to CCUGACAGCACUUUGUGGATT against Arhgef4, for which the z-score was 0.481.

Turning to GGAAUGUGAAGAAGAAAUUTT against Dnttip2, the z-score was 2.03 (active).

For the sequence “CCCAUGCUUGGAAUAAUUATT against Man1a”, the z-score is 0.00246.

For the sequence GCUGGUAACAGAAUUUCUUTT against Aox2, the z-score is 0.515.

As for GGGUUCUUUCACUGAACGATT against Pskh1, the z-score was 0.9.

As to GCUAACGAAGGUAGUGUACTT against Gtpbp8, the z-score is 3.34 (active).

For GGUAUGGAUGAAGAACUAGTT against Pdhb, the z-score was 1.62.

Regarding GGCCAUCCAUUGAAGACAUTT against Stk-ps2, the z-score is 1.05.

With GGAACUGCUCAAGAUCAAGTT against Plagl2, the z-score was 1.92.

In the case of GGCUGGAGAUCUCUCAAAGTT against Nkain2, the z-score was 1.64.

Take “GGCUGGUAAUUCACUUAAUTT against Kcnk2”: the z-score was -2.54 (active).

In the case of GGGAAAAAGGAGAACUUCUTT against Cfap161, the z-score was -1.12.

Consider GCCUGAAAUCAACUCCACCTT against F2, for which the z-score was 2.21 (active).

Take GGAAGACAACAACCUAGAATT against Rpn1: the z-score is -0.894.

Take CCAAUUGAAACUCUUUUCCTT against Thada: the z-score was 0.562.

For GCCAAUAAUUGUCACACAUTT against Adgrg3, the z-score is 1.94.

Take GGAAGCAAACUUAAAGUGUTT against Ewsr1: the z-score was 2.17 (active).

As for GCAUCCCUUCCGAGAAACATT against Bag6, the z-score was 0.916.

GCCUCUGGCAGAGAAAAGATT against 4930579K19Rik: the z-score is -1.78.

On to CCCUGACCUUCAGAUUGUGTT against Olfr788, for which the z-score was 0.14.

Turning to CGACAUGUAAAACUAUUGUTT against Cd300e, the z-score is 0.864.

For the sequence GGAGGAAGACACUCCCUCUTT against Atf4, the z-score is -0.778.

Turning to GGAAGACGAAGAGUUUGGATT against Aqp5, the z-score is 2.37 (active).

GGAGCUGUCUCUACGAAACTT against Myoz3: the z-score is 1.27.

For GGAAAAUAGGGCGACAAAUTT against Tdrd7, the z-score was 0.673.

With GGAGUCAUAUGCACAGAUCTT against Tcte3, the z-score is -0.706.

As for CGACCAUACGAAUGCGGCATT against Zfp865, the z-score was 0.498.

As to GGUCCUGUUAAACUGAAAGTT against Fkbp1a, the z-score was -1.45.

For GGUCCACUUAGUGGCUUAATT against Atp5pb, the z-score is -0.227.

GGACAAGAAGGAAAAGAAATT against Brd4: the z-score is -3.25 (active).
